The source of these data is PubChem BioAssay (EPA / NIEHS).

Inconclusive results are not listed. Calls of active or inactive are those of the source. Rule for the calls: active = hit-call score of the fitted dose curve at least 0.9, where 1 is the maximum; inconclusive = response in the unintended direction; inactive = score below 0.9.

Chain of human RAR-related Orphan Receptor beta (RORb), RORB (gene 6096) (Q92753 whole entry, looked up): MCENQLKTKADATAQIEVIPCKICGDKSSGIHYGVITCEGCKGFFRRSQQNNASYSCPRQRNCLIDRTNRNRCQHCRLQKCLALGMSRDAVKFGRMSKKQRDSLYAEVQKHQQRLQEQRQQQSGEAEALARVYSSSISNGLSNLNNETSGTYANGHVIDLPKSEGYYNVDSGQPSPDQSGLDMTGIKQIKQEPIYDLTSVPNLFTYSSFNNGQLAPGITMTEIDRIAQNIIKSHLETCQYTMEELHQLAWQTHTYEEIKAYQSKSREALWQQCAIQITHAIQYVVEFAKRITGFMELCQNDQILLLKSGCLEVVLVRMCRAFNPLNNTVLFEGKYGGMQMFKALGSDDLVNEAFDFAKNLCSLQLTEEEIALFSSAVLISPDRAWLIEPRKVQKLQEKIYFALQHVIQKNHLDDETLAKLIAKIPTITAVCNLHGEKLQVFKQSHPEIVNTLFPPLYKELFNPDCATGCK

This experiment has as its target human RAR-related Orphan Receptor beta (RORb), RORB (gene 6096) (UniProt Q92753). Nature of the experiment: ATG_RORb_TRANS: Attagene TRANS-FACTORIAL HepG2 Assay for human RAR-related Orphan Receptor beta (RORb) (AID 2283010). The method, then:
ATG_TRANS is a cell-based, multiplexed-readout assay that uses HepG2, a human liver cell line, with measurements taken at 24 hours after chemical dosing in a 24-well plate.ATG_RORb_TRANS is one of 30 assay component(s) measured or calculated from the ATG_TRANS assay. It is designed to make measurements of mRNA induction, a form of inducible reporter, as detected with fluorescence intensity signals by Reverse transcription polymerase chain reaction (RT-PCR) and Capillary electrophoresis technology.Data from the assay component ATG_RORb_TRANS was analyzed into 1 assay endpoint. This assay endpoint, ATG_RORb_TRANS, was analyzed in the positive analysis fitting direction relative to DMSO as the negative control and baseline of activity. Using a type of inducible reporter, measures of mRNA for gain-of-signal activity can be used to understand the reporter gene at the transcription factor-level as they relate to the gene RORB. Furthermore, this assay endpoint can be referred to as a primary readout, because this assay has produced multiple assay endpoints where this one serves a reporter gene function. To generalize the intended target to other relatable targets, this assay endpoint is annotated to the nuclear receptor intended target family, where the subfamily is orphan.
Human liver HepG2 cells are transiently transfected with multiple reporter transcription units (MRTUs) in 6-well plates using FuGene 6 reagent (Roche; 3 ml FuGene/1 mg DNA). The MRTU constructs are regulated by a cis-regulating element (promoter). […] A major difference between the CIS and TRANS system is that in CIS activities of endogenous TFs are measured, whereas the TRANS assay evaluates changes in activities of exogenous, chimeric NR-Gal4 proteins. […] At the end of 24 hour incubation, total RNA was isolated using TriZol reagent (Invitrogen). The isolated RNA is then reverse-transcribed using oligo(dT) primer and Mo-MLV reverse transcriptase (Invitrogen) with DNAse I (Ambion) treatment for 30 min. The one-tenth of the produced cDNA was amplified by PCR using Taq DNA polymerase (Invitrogen) and two reporter sequence-specific primers. The PCR products were fluorescently labeled by primer extension with 6-arboxyfluorescein (6-FAM) 5'-labeled reporter sequence-specific primer (2 min at 95 C, 20 s at 68 C and 10 min at 72 C) and these products were digested with 5U of HpaI (New England Biolabs) for 2h at 37 C. The fragments were purified using Qiaquick PCR columns (Qiagen), analyzed on an ABI 3130xL genetic analyzer (Applied Biosystems) with peak positions identified by using a set of X-rhodamine (ROX)-labeled MapMarker1000 molecular weight standards (BioVentures). The raw capillary electrophoresis data was processed using Attagraph software (Attagene).
As to `CC(C)(C)OOC(C)(C)C`, the result was inactive.
In the case of `Cn1[nH]nnc1=S`, the result was inactive.
For `N#Cc1ccc(O)cc1` the value was “inactive”.
For `Cc1ccc(N)cc1N` the value was “inactive”; for `O=c1ssc(Cl)c1Cl`, “inactive”.
In the case of `NNC(N)=S`, the compound was called inactive.
For `CO/N=C(/C(=O)OC)c1ccccc1COc1ccccc1C` the value was “inactive”; for `O=C(O)CF`, “inactive”; for `O=C(O)C(F)(F)C(F)(F)C(=O)O`, “inactive”.
For `CCOC(=O)c1ccccc1N` the value was “inactive”.
In the case of `OCC(F)(F)OC(F)(F)C(F)(F)OC(F)(F)C(F)(F)OC(F)(F)F` it was “inactive”; in that of `N#Cc1c(-c2ccc(Cl)cc2)[nH]c(C(F)(F)F)c1Br`, “inactive”.
Turning to `CC(C)CBr`, the result was inactive.
In the case of `C=C(C)C(=O)OCC1CO1` (configuration not stated) it was “inactive”.
In the case of `CN(C)C(=O)Cl` it was “inactive”; in that of `CCOP(=S)(S)OCC`, “inactive”; in that of `Nc1cc2c3c(c1)C(c1ccccc1)=N[C@@H](NC(=O)c1cccnc1)C(=O)N3CC2`, “inactive”.
In the case of `Nc1ccc(Sc2ccc(N)cc2)cc1` it was “inactive”; in that of `O=C(O)C(F)(OC(F)(F)C(F)(F)C(F)(F)F)C(F)(F)F` (configuration not stated), “inactive”; in that of `CC(Cl)CN(C)C` (configuration not stated), “inactive”.
Regarding `COC(=O)C(F)(F)C(F)(F)OC(F)(C(F)(F)F)C(F)(F)OC(F)=C(F)F` (configuration not stated), the result was inactive.
For `CC(C)(C)c1ccc(O)cc1` the value was “inactive”; for `ClC(Cl)=C(c1ccc(Cl)cc1)c1ccccc1Cl`, “inactive”.
In the case of `O=C(O)C=CC(F)(C(F)(F)F)C(F)(F)F` it was “inactive”; in that of `Cc1cccc(N)c1`, “inactive”.
In the case of `Cc1ccc(C(=O)Cl)cc1` it was “inactive”.
Regarding `O=C(O)C1C(C(=O)O)C2(Cl)C(Cl)=C(Cl)C1(Cl)C2(Cl)Cl` (configuration not stated), the outcome was inactive.
In the case of `ClC(Cl)c1ccccc1` it was “inactive”.
For the compound `CSC(C)(C)C=NO`, the call was inactive.
For `Nc1ccc2ccccc2c1` the value was “inactive”.
For `N#C/C=C/c1ccccc1` the value was “inactive”; for `CCC(C)(C)c1ccc(O)cc1`, “inactive”; for `C/C(=N\NC(=O)Nc1cc(F)cc(F)c1)c1ncccc1C(=O)O`, “inactive”.
In the case of `CC(O)C(F)(F)C(F)(F)F` (configuration not stated) it was “inactive”.
As to `CCCCCCCc1ccc(O)cc1`, the outcome was inactive.
In the case of `O=[N+]([O-])c1ccc(Cl)c(Cl)c1` it was “inactive”; in that of `O=S(=O)(F)C(F)(F)C(F)(F)C(F)(F)C(F)(F)C(F)(F)C(F)(F)C(F)(F)C(F)(F)F`, “inactive”.
